Assay outcomes: PubChem BioAssay, several laboratories
Shown are actives, neighbours in structure and some others; about 1.9% of the full set was active somewhere.
FAK inh: blocks human focal adhesion kinase activity; 97,000 tested, 0.84% active; biochemical FAK kinase activity assay; inhibition, %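 (tested at 7 µM)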; Q05397; in the data active = inhibition above about 19%;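 note: 0% = DMSO and 100% = reference compound high control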
Target sequence (Q05397 whole entry, looked up): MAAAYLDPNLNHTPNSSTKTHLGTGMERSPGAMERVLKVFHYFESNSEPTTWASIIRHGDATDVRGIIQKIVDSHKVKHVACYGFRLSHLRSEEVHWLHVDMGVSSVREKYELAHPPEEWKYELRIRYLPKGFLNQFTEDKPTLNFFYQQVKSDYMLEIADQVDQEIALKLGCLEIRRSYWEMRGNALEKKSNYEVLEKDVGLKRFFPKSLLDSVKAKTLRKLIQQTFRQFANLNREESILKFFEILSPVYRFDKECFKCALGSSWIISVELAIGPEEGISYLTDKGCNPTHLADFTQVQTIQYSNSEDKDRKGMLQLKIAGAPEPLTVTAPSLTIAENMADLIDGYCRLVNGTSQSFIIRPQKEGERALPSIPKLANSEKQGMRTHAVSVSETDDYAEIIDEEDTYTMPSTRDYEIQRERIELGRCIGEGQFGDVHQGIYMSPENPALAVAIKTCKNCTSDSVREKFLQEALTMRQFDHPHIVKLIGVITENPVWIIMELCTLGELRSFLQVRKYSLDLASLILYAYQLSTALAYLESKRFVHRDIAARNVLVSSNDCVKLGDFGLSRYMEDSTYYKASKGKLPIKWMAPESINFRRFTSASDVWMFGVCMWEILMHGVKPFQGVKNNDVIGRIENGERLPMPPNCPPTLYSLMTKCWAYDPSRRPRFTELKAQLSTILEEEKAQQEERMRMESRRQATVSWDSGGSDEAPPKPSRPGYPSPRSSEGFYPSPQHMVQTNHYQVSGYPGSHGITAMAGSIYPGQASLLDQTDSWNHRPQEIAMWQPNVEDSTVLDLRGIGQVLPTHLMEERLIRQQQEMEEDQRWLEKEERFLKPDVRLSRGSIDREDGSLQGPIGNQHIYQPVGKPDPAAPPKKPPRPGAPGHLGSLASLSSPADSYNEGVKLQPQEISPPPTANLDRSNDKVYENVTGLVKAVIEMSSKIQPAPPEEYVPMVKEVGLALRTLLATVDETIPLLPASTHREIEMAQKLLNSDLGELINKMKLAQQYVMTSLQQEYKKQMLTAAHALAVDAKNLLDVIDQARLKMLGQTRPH
GALR2 agonist: agonists of human galanin receptor 2 (GALR2); O43603; GALR2-expressing cells, agonist activation read-out; activation, % (no concentration beside the values); 140,000 tested, 0.48% active; AID 803; in the data active = activation above about 5%, passing the limit was not always enough;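 note: 0% = vehicle buffer wells and 100% = reference agonist at full effect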
GALR2 blocker: GALR2 (human) receptor antagonism; 140,000 tested, 0.39% active; AID 828; inhibition, % at 4 µM; GALR2-expressing cells, antagonist mode; O43603;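 note: cells stimulated with galanin 1-16 at roughly its EC80; 0% = agonist challenge control and 100% = basal control without agonist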
SDO1 yeast rescue: restores growth of sdo1-depleted yeast; S. cerevisiae sdo1-depleted JHY4D growth rescue, OD600 30 h; hits give high values; pdr5 snq2 efflux-pump mutant strain; z-score at 10 µM; 140,000 tested, 0.21% active; AID 817;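 active = z-score above 3 at both the 24 hr and the 30 hr optical density reads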;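 note: z-score against mean and SD of all compound wells on the same plate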
S1P2 ag: activates the human S1P2 receptor | O95136 | S1P2-expressing cell line, agonist reporter read-out | activation, % at 4.5 µM | 97,000 tested, 0.46% active | AID 729; in the data active = activation above about 16%;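 note: 0% = vehicle low control and 100% = maximal reference agonist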
S1P2 antag: antagonists of human S1P2 receptor; O95136; cell-based S1P2 antagonist assay, inhibition at 5 uM; inhibition, % at 5 µM; 97,000 tested, 0.21% active; AID 736; in the data active = inhibition above about 45%;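 note: CRE beta-lactamase reporter cells expressing human S1P2 stimulated with S1P; 0% = agonist at EC80 alone and 100% = agonist plus reference antagonist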
GALR2 ant conf: confirmation of human galanin receptor 2 (GALR2) antagonists; shares compounds with GALR2 blocker; GALR2-expressing cells, antagonist mode, inhibition; inhibition, % at 4 µM; 480 tested, 60% active; AID 866;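 note: cells stimulated with galanin at about its EC80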
BLA inh counter: beta-lactamase inhibition, GALR2 counterscreen; inhibition, % at 4.2 µM; CHO NFAT-BLA reporter, beta-lactamase FRET, thapsigargin-stimulated; 480 tested, 36% active; AID 867; shares compounds with GALR2 blocker;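 active = inhibition above the mean inhibition across tested compounds plus 3 SD, cut at about 27% in these data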;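 note: 0% = 500 nM thapsigargin stimulated wells and 100% = unstimulated BSA only wells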
* hit, by the source's call. Cut-off read from the data, not from the text of the source, unless noted: active = inhibition above about 27%; inactive = the rest.

How did Cc1cc(C)n(Cc2ccc(C(=O)O)cc2)n1 do in these assays?
FAK inh: -2.6; GALR2 agonist: -3.8; GALR2 blocker: 2.2; SDO1 yeast rescue: -0.37; S1P2 ag: -2.3; S1P2 antag: -16.5

What do the screens show for `Cc1ccc(CNC(=O)C(CCC(N)=O)NC(=O)OCc2ccccc2)cc1` (stereo not given)?
GALR2 agonist: -1.9; GALR2 blocker: 20.7; SDO1 yeast rescue: 0.47

Results for CCN(CC(=O)Nc1cccc(OC)c1)C(=O)c1ccc(C)s1 ?
FAK inh: -1.2; GALR2 agonist: -1.0; GALR2 blocker: -1.8; SDO1 yeast rescue: -0.59; S1P2 ag: -5.4; S1P2 antag: 21.7

What do the screens show for `Cc1ccc(C(=O)OCn2ncc(Cl)c(Cl)c2=O)cc1`?
FAK inh: 0.6; GALR2 agonist: -2.0; GALR2 blocker: 85.4*; SDO1 yeast rescue: -2.86; S1P2 ag: -5.0; S1P2 antag: 80.0*; GALR2 ant conf: 93.6*; BLA inh counter: 71.2*

Results for O=C1C=C(NC2=CC3OC(c4ccccc4)OCC3OC2=O)CCC1 (stereo not given) ?
GALR2 agonist: -0.8; GALR2 blocker: 69.6*; SDO1 yeast rescue: -0.71; GALR2 ant conf: 84.1*; BLA inh counter: 73.8*

How did COc1ccc(NC(=O)/C(=C/c2ccc3c(c2)OCO3)NC(C)=O)cc1 do in these assays?
GALR2 agonist: -0.9; GALR2 blocker: -2.9; SDO1 yeast rescue: 0.7

Results for O=C(Nc1ccc([N+](=O)[O-])cc1)Nc1nc(-c2ccc(Cl)s2)cs1 ?
GALR2 agonist: 1.2; GALR2 blocker: 32.1*; SDO1 yeast rescue: -0.44; GALR2 ant conf: 37.7*; BLA inh counter: 19.5

Results for COc1cccc(/C=N/NC(=O)c2cc(-c3cccn3C)n[nH]2)c1O ?
GALR2 agonist: -1.6; GALR2 blocker: 28.2*; SDO1 yeast rescue: 1.05; GALR2 ant conf: 26.9*; BLA inh counter: 11.9

How did CCOC(=O)C1=C(C)NC(=O)NC1c1ccc(OC(=O)c2ccco2)cc1 (stereo not given) do in these assays?
FAK inh: 2.0; GALR2 agonist: -1.4; GALR2 blocker: -2.3; SDO1 yeast rescue: -0.61; S1P2 ag: -1.8; S1P2 antag: 8.8

Results for CCC(/C=N/NC(=O)CCCCC(=O)N/N=C/C(CC)CC)CC ?
GALR2 agonist: -0.1; GALR2 blocker: 16.8; SDO1 yeast rescue: 0.95

How did O=C(Nc1ccc(O)cc1)C1CC=CCC1 (stereo not given) do in these assays?
FAK inh: 0.7; GALR2 agonist: -0.7; GALR2 blocker: 5.1; SDO1 yeast rescue: 0.7; S1P2 ag: -9.1; S1P2 antag: -0.4

What do the screens show for `Cn1cnc([N+](=O)[O-])c1S(=O)(=O)c1cccc(Cl)c1`?
GALR2 agonist: -4.0; GALR2 blocker: 47.4*; SDO1 yeast rescue: 1.49; GALR2 ant conf: 43.0*; BLA inh counter: 21.4
